From PubChem BioAssay
Where “and” joins values, the source holds several entries; their conditions need not be identical. Equal entries are not always repeated. Calls of active or inactive are those of the source. The rule behind the calls is not given here.

tested on: Aerobactin synthetase IucA (Klebsiella pneumoniae hvKP1); assay: IucA enzyme inhibition, primary screen, biochemical, Spectrum library (AID 1346200); conditions: malachite green pyrophosphate, A620, at 8 µM, stronger effect = lower value;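 note: 100% = wells without compound and 0% = wells lacking enzyme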

| Structure (SMILES) | activity remaining |
| --- | --- |
| CC(=O)Oc1cc(C)c2c(c1C(OC(C)=O)OC(C)=O)Oc1c(c(C)c(OC(C)=O)c3c1C(OC(C)=O)OC3=O)OC2=O (stereo not drawn) | 96.1% (inactive) |
| C=CC1=C(C)/C(=C/c2[nH]c(Cc3[nH]c(/C=C4\NC(=O)C(C)=C4C=C)c(C)c3CCC(=O)O)c(CCC(=O)O)c2C)NC1=O | 112% (inactive) |
| CC(=O)c1ccc2c(c1)N(CCCN(C)C)c1ccccc1S2 | 104% (inactive) |
| Nc1cc(C(Cl)=C(Cl)Cl)c(S(N)(=O)=O)cc1S(N)(=O)=O | 104% (inactive) |
| COC1=CC(=O)C[C@@H](C)[C@]12Oc1c(Cl)c(OC)cc(OC)c1C2=O | 115% (inactive) |
| OC[C@H]1OC([S-])[C@H](O)[C@@H](O)[C@@H]1O.[Au+] (stereo partly drawn) | 109% (inactive) |
| COc1ccc2ccc(=O)oc2c1CC=C(C)C | 106% (inactive) |
| CN1CCCN=C1COC(=O)C(O)(c1ccccc1)C1CCCCC1 (stereo not drawn) | 108% (inactive) |
| CC(=O)N[C@@H](CCC(=O)O)C(=O)O | 92.3% (inactive) |
| NCCOB(c1ccccc1)c1ccccc1 | 97.5% (inactive) and 103% (inactive) |
| CC1(C)C2CC[C@]3(C)C(C(=O)C=C4[C@H]5C[C@@](C)(C(=O)O)CC[C@]5(C)CC[C@]43C)[C@@]2(C)CC[C@@H]1O (stereo partly drawn) | 109% (inactive) |
| CC(=O)O[C@H]1CC[C@@]2(C)C(=CC(=O)C3C4CCC(C(C)CCCC(C)C)[C@@]4(C)CCC32)C1 (stereo partly drawn) | 123% (inactive) |
| NC[C@@H]1O[C@H](O[C@@H]2[C@@H](CO)OC(O[C@@H]3[C@@H](O)[C@H](N)C[C@H](N)[C@H]3OC3O[C@H](CN)[C@@H](O)[C@H](O)[C@H]3N)[C@@H]2O)[C@H](N)[C@@H](O)[C@@H]1O (stereo partly drawn) | 99.1% (inactive) |
